# PubChem BioAssay (NCI)
# The panel holds about 83,000 compounds, 20% with a hit somewhere; the sample as a whole holds those more often.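 Cells were grown in 96-well plates and exposed to the test compound at a single concentration for 48 hours; results are reported as percent growth, with values below 10 considered active.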 Unmarked numbers belong to inactive results. Calls of active or inactive are those of the source.
# Legend:
# Assay in all cases: NCI-60 one-dose screen, 48 h (100 = growth as untreated, 0 = no growth, -100 = all killed)
# Settings in all cases: 10 µM unless noted
# NCI-H23 lung = tested on: NCI-H23 lung
# NCI-H226 lung = tested on: NCI-H226 lung
# NCI-H322M lung = tested on: NCI-H322M lung
# HOP-62 NSCLC = tested on: HOP-62 NSCLC
# NCI-H460 lung = tested on: NCI-H460 lung
# HOP-92 NSCLC = tested on: HOP-92 NSCLC
# A549/ATCC NSCLC = tested on: A549/ATCC NSCLC
# 786-0 renal = tested on: 786-0 renal
# COLO 205 colon = tested on: COLO 205 colon
# DU-145 prostate = tested on: DU-145 prostate
# K-562 leukemia = tested on: K-562 leukemia
# MDA-MB-231 breast = tested on: MDA-MB-231 breast
# RXF 393 renal = tested on: RXF 393 renal
# SF-268 CNS = tested on: SF-268 CNS
# SF-295 CNS = tested on: SF-295 CNS
# SF-539 CNS = tested on: SF-539 CNS
# UACC-257 melanoma = tested on: UACC-257 melanoma
# M14 melanoma = tested on: M14 melanoma
# MALME-3M melanoma = tested on: MALME-3M melanoma
Compound,growth (NCI-H23 lung),growth (NCI-H226 lung),growth (NCI-H322M lung),growth (HOP-62 NSCLC) [%],growth (NCI-H460 lung),growth (HOP-92 NSCLC),growth (A549/ATCC NSCLC),growth (786-0 renal),growth (COLO 205 colon),growth (DU-145 prostate),growth (K-562 leukemia),growth (MDA-MB-231 breast),growth (RXF 393 renal),growth (SF-268 CNS),growth (SF-295 CNS),growth (SF-539 CNS),growth (UACC-257 melanoma),growth (M14 melanoma),growth (MALME-3M melanoma)
CC(NC(=O)Oc1cccc2ccccc12)c1ccccc1 (centres undefined),92.8%,99.7%,107%,100,105%,103%,73.1%,103%,110%,107%,84.1%,77.6%,105%,78.1%,107%,97.9%,73.2%,107%,–
C(=C1c2ccccc2-c2ccccc21)c1ccccn1,79.9%,99.6%,89.1%,71.7,83.8%,73.4%,63.7%,87.2%,84.9%,106%,19.6%,62.2%,80.6%,82.7%,71.3%,72.2%,91.1%,33.4%,–
Nc1ccc2c(c1)C(=O)c1cc(Cl)c(Cl)cc1-2,88.8%,83.1%,117%,94.2,105%,72.2%,90.7%,91.4%,83.5%,100%,87.5%,79.1%,104%,93.4%,105%,87.4%,107%,104%,–
COc1cccc(N2CCN(CC(=O)N3CCN(c4nnc(-c5ccc(Cl)cc5)c(-c5ccc(Cl)cc5)n4)CC3)CC2)c1,82.9%,74.7%,71.9%,95.9,70.8%,11.9%,-1.64% (active),79.4%,78.6%,89%,32.6%,83.1%,–,84.1%,66.7%,57.8%,–,70.5%,92.2%
CN1CCN(CCCCCN=c2cc3c(=O)n(CCCCCN4CCN(C)CC4)c(=O)c4c(NCCCCCN5CCN(C)CC5)cc5c(O)n(CCCCCN6CCN(C)CC6)c(=O)c2c5c4-3)CC1,34.1%,0.125% (active),-23.2% (active),14.6,5.16% (active),2.86% (active),5.01% (active),92.9%,-15.4% (active),0.918% (active),8.94% (active),-34% (active),64.4%,-2.31% (active),36.4%,10.4%,-11.4% (active),81.8%,–
O=C1OC2(c3ccccc31)c1ccccc1-c1ccccc12,89.6%,95.8%,103%,93.8,106%,96.9%,72.4%,86.2%,81.7%,114%,36.5%,68.3%,96.8%,86.8%,75.4%,99.2%,88.7%,50.7%,–
Nc1ccc2c(c1Br)Cc1ccccc1-2,92%,104%,114%,97.8,102%,76%,86%,107%,99.2%,106%,95.2%,74.7%,111%,86.7%,92.1%,79.4%,114%,105%,–
COc1ccc(N2CCN(CC(=O)N3CCN(c4nnc(-c5ccc(Cl)cc5)c(-c5ccc(Cl)cc5)n4)CC3)CC2)cc1,81.7%,57.9%,69.3%,93.3,52.4%,50.3%,-8.6% (active),60.4%,86%,70.6%,22.3%,84.1%,–,69.8%,53.9%,30.7%,–,59.8%,81.7%
CC(=O)Nc1c(Cl)cc2c(c1Cl)Cc1ccccc1-2,91.5%,90.7%,106%,107,104%,87.7%,92.1%,108%,112%,108%,104%,80.3%,104%,111%,132%,105%,106%,107%,–
Cc1cc(-c2ccccc2)cc(C)n1,103%,102%,105%,112,112%,95.4%,92.7%,99%,120%,125%,98%,101%,117%,111%,101%,102%,108%,103%,–
CCSCC1CC(O)(c2ccccc2)C(c2ccccc2)C(c2ccc(Cl)cc2)O1 (centres undefined),14.7%,-1.26% (active),18%,16.4,-45.8% (active),-3.51% (active),-23.1% (active),3.26% (active),-100% (active),18.2%,–,-26% (active),-30.9% (active),17.3%,-54.1% (active),-16.4% (active),-11.5% (active),14.3%,-34.7% (active)
C=C1CC[C@@H]2[C@](C)(COC(C)=O)[C@H](OC(C)=O)CC[C@@]2(C)[C@@H]1CC(NCc1ccccc1)C1=CCOC1=O (some centres undefined),57.4%,11.4%,77%,89,48.4%,41.7%,–,71.4%,45.6%,67.2%,24.7%,64.7%,74.3%,62.1%,63.9%,79.5%,32.8%,42.1%,77.1%
c1ccc(-c2nc(Nc3nccnn3)c3ccccc3n2)cc1,90.4%,87.5%,98.1%,99.8,101%,105%,–,96.9%,107%,99.5%,91.1%,91.8%,96.7%,98%,98%,99.1%,109%,99.3%,99.1%
O=C(O)CNC(=O)C1(N2C(=O)c3ccccc3C2=O)CCCC1,101%,96.7%,106%,110,113%,124%,99%,94.1%,112%,124%,96.2%,101%,95.7%,116%,102%,118%,109%,105%,–
COc1cc(/C=N/OC(=O)Nc2ccccc2)cc(OC)c1OC,107%,96%,92.2%,93.9,109%,74.6%,–,103%,107%,115%,107%,92.6%,121%,107%,129%,100%,105%,107%,97.9%
CCC(=O)Nc1cc2c(cc1Cl)-c1ccccc1C2,89.1%,81.7%,106%,97.6,98.2%,76.9%,94.2%,91.5%,99.4%,109%,104%,74.5%,102%,84.3%,121%,94.3%,96.6%,102%,–
CCN(CC)CCNCC(=O)Oc1ccc(/C=C/C(=O)CC(=O)/C=C/c2ccc(OC(=O)CNCCN(CC)CC)c(OC)c2)cc1OC,5.35% (active),21%,55.4%,34,3.7% (active),39.1%,–,-34.9% (active),17.1%,-56.6% (active),-37.7% (active),14%,-73% (active),13.5%,27.3%,-35.9% (active),53.7%,-18.6% (active),-0.278% (active)
